Most compounds without a hit are left out; they make up all but 1.3% or so of the library.
hERG WT inh – inhibitors of human wildtype KCNH2 potassium channel; Q12809; U2OS, BacMam KCNH2, thallium flux FluxOr; stronger effect = lower value; activity change, % at 1.84 µM; 0.37% of 340,000 active; AID 720551;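 active means maximum activity change below -70%; inconclusive means maximum activity change between -70% and -50%; inactive means maximum activity change above -50%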; further: on the % scale 0 is the no-effect control and ±100 the full control effect
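U2OS cells were transduced with wild-type KCNH2 virus (2.03 x 10^8 / mL) for 4 h at room temperature, then cultured overnight at 37 C. Thallium flux was read with FluxOr dye. Rate constants were normalized to DMSO controls.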
TRPV1 potentiator – human TRPV1 potentiation; potentiation, % at 8.33 µM; AID 540277; TRPV1-expressing cells, Fluo-8 calcium influx, capsaicin EC20 potentiation; 0.02% of 320,000 active; Q8NER1; in the data active means potentiation above about 80%; inconclusive means between about 30% and that limit; further: 0% is about no effect
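TRPV1-expressing cells were cultured overnight at 35.5C and loaded with Fluo-8 calcium dye for 40 to 90 min at room temperature. After a 10 s baseline, compound was added and calcium influx was read kinetically for 3 min (ex 480/em 520 nm).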
TRPV1 ag – agonists of human vanilloid receptor 1 (TRPV1). Q8NER1. TRPV1-expressing cells, Fluo-8 calcium influx, agonist mode. activation, % at 8.33 µM. 0.19% of 320,000 active. AID 540275; in the data active means activation above about 80%; inconclusive means between about 30% and that limit; further: 0% is about no effect
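Cells expressing TRPV1 were dye-loaded with Fluo-8 and read kinetically: 10 s baseline, 3 min after compound (agonist portion), then 2 min after EC20 capsaicin (allosteric enhancer portion). Calcium-bound dye fluorescence at 480/520 nm.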
KCNH2 3.1 block – blocks the human KCNH2 3.1 channel isoform; U2OS KCNH2 3.1, thallium flux FluxOr; stronger effect = lower value; activity change, % (tested at about 1.8 µM); 0.95% of 340,000 active; AID 720553;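 active means maximum activity change below -70%; inconclusive means maximum activity change from -70% to -50%; inactive means maximum activity change above -50%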;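 further: thallium influx rate constant from kinetic fluorescence after stimulation buffer; on the % scale 0 is the no-effect control and ±100 the full control effect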
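Kinetic fluorescence (2 min after stimulation buffer) measures Tl+ influx through KCNH2 3.1 expressed by viral transduction in U2OS cells; the rate constant is normalized against DMSO controls serving as positive and negative references.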
* hit, by the source's call.

For Cc1ccc(S(=O)(=O)N2CCN(C(C)C(=O)NCC(C)c3ccccc3)CC2)cc1 (stereo unspecified) the results were hERG WT inh -9 and KCNH2 3.1 block -4.
For Cn1c(N)c(C(=O)CCl)c(=O)n(Cc2ccccc2)c1=O the results were hERG WT inh -4, TRPV1 potentiator 6, TRPV1 ag -4 and KCNH2 3.1 block -116*.
Screening CCOC(=O)[C@H]1[C@H]2COc3ccc(Cl)cc3[C@@H]2N2C(=O)c3ccc(F)cc3NC(=O)[C@@]12C returned hERG WT inh 2, TRPV1 potentiator 30, TRPV1 ag 83* and KCNH2 3.1 block -17.
Screening Cc1cc(C)cc(N(CC(=O)NCc2ccco2)C(=O)CCC(=O)Nc2nccs2)c1 returned hERG WT inh 6, TRPV1 potentiator 4, TRPV1 ag 1 and KCNH2 3.1 block -72*.
CCN(CC)c1ccc(C(=O)Nc2ccccc2)cc1[N+](=O)[O-] was read as hERG WT inh 1, TRPV1 potentiator -13, TRPV1 ag 82* and KCNH2 3.1 block 8.
For COc1ccccc1/C=C1/C(=O)N(c2ccc([N+](=O)[O-])cc2)N=C1C the results were hERG WT inh -5, TRPV1 potentiator 29, TRPV1 ag 3 and KCNH2 3.1 block -80*.
For CCCn1nc(C(=O)NNC(=O)Cc2ccc(S(=O)(=O)N3CCOCC3)s2)c2ccccc2c1=O the results were hERG WT inh 5, TRPV1 potentiator 1, TRPV1 ag -2 and KCNH2 3.1 block -7.
Screening COc1ccc(C(=O)Nc2ccnc(-c3cccnc3)n2)cc1 returned hERG WT inh 0, TRPV1 potentiator -3, TRPV1 ag 1 and KCNH2 3.1 block -18.
Screening Cc1ccc(S(=O)(=O)N2CCOCC2)cc1C(=O)NCC1CCCCC1 returned hERG WT inh -6, TRPV1 potentiator -14, TRPV1 ag 13 and KCNH2 3.1 block 28.
For OCc1ccccc1OCCCN1CCC(Cc2ccccc2)CC1 the results were hERG WT inh -3, TRPV1 potentiator -1, TRPV1 ag 1 and KCNH2 3.1 block -90*.
Screening O=C(CCC1CCCCC1)NCCN1C2=NC[C@@H](Cc3ccccc3)N2C[C@H]1Cc1ccc(O)cc1 returned hERG WT inh -116*, TRPV1 potentiator -11, TRPV1 ag 7 and KCNH2 3.1 block -99*.
`NC(=O)C1CCN(C(=O)CCSCc2ccc(Cl)c(Cl)c2)CC1` gave hERG WT inh -1, TRPV1 potentiator 14, TRPV1 ag 88* and KCNH2 3.1 block -9.
`COc1ccc(C(CNC(=O)c2cccc(S(=O)(=O)N3CCCc4ccccc43)c2)N(C)C)cc1` (stereo unspecified) gave hERG WT inh -18 and KCNH2 3.1 block -74*.
`O=C(NCCc1ccc(Cl)cc1)c1cc2ccccn2n1` gave hERG WT inh -1, TRPV1 potentiator -29, TRPV1 ag 87* and KCNH2 3.1 block 16.
CCCCNc1c(-c2ccc(OC)c(SC3CCCCC3)c2)nc2cc(C)ccn12 was read as hERG WT inh 3, TRPV1 potentiator 6, TRPV1 ag 88* and KCNH2 3.1 block inconclusive.
COc1ccc(CNC(=S)NCc2ccc(F)cc2)cc1OC was read as hERG WT inh 1, TRPV1 potentiator -13, TRPV1 ag inconclusive and KCNH2 3.1 block -9.
For O=C(Cn1cc(C(F)(F)F)ccc1=O)NCCc1ccc(Cl)cc1Cl the results were hERG WT inh 9, TRPV1 potentiator -3, TRPV1 ag 14 and KCNH2 3.1 block 0.
Screening CCCn1c(N)c(C(=O)CN2CCN(S(=O)(=O)c3cccc(Cl)c3)CC2)c(=O)[nH]c1=O returned hERG WT inh inconclusive and KCNH2 3.1 block -73*.
`CCOc1ccc(CN2CCN(C3CCSCC3)CC2CCO)cc1` (stereo unspecified) gave hERG WT inh -12, TRPV1 potentiator 0, TRPV1 ag 5 and KCNH2 3.1 block -84*.
`O=C(CCCc1ccccc1)Nc1ccnn1C1CCN(Cc2ccccc2F)CC1` gave hERG WT inh 7, TRPV1 potentiator -6, TRPV1 ag 2 and KCNH2 3.1 block -8.
Screening O=C(NC(NC(=S)N1CCOCC1)C(Cl)(Cl)Cl)c1ccc(Cl)cc1 (stereo unspecified) returned hERG WT inh 1, TRPV1 potentiator 1, TRPV1 ag 83* and KCNH2 3.1 block 8.
For O=c1c2[nH]c3ccccc3c2ncn1CCC1=CCCCC1 the results were hERG WT inh -3, TRPV1 potentiator 6, TRPV1 ag 1 and KCNH2 3.1 block 15.
Screening Cc1ccc(S(=O)(=O)NC(=O)COc2ccc(Cl)cc2Cl)cc1 returned hERG WT inh -5, TRPV1 potentiator 5, TRPV1 ag 8 and KCNH2 3.1 block -16.
For O=C(c1cnn2c(C(F)F)cc(C3CC3)nc12)N1CCc2ccccc2C1 the results were hERG WT inh 0, TRPV1 potentiator 3, TRPV1 ag 2 and KCNH2 3.1 block -21.
CCC(C)NC(=O)CSc1nc2cc3c(cc2c(=O)n1Cc1ccc(C(=O)NCCc2ccc(OC)c(OC)c2)cc1)OCO3 (stereo unspecified) was read as TRPV1 potentiator 12 and TRPV1 ag 0.
`CC1CCC(C(C)C)C(OC(=O)Cn2c(-c3ccc(Cl)cc3)[n+](C)c3ccccc32)C1` (stereo unspecified) gave hERG WT inh -9, TRPV1 potentiator -21, TRPV1 ag 9 and KCNH2 3.1 block -9.
For Cc1nnc(NC(=O)c2cccc(S(=O)(=O)N3CCN(C)CC3)c2)s1 the results were hERG WT inh -4, TRPV1 potentiator 16, TRPV1 ag -1 and KCNH2 3.1 block -5.
For Cc1ccc(NC(=O)C(=O)NCCN2CCN(C(=S)Nc3ccccc3)CC2)cc1 the results were hERG WT inh 5, TRPV1 potentiator -1, TRPV1 ag -1 and KCNH2 3.1 block 3.
For Cc1csc(=O)n1CCC(=O)OCC(=O)NNC(=O)c1ccc(Cl)cc1 the results were hERG WT inh 36, TRPV1 potentiator -23, TRPV1 ag 3 and KCNH2 3.1 block 0.
COc1ccc(Cl)cc1C(=O)OCC(=O)c1ccc[nH]1 was read as hERG WT inh -7, TRPV1 potentiator 7, TRPV1 ag 4 and KCNH2 3.1 block 9.
CCc1ccc(/C=C2/SC(N3CCOCC3)=NC2=O)cc1 was read as hERG WT inh 6, TRPV1 potentiator -2, TRPV1 ag 85* and KCNH2 3.1 block -5.
CN1CCN(CC(=O)Nc2sc3c(c2C(=O)Nc2ccccc2)CCCC3)CC1 was read as hERG WT inh -92*, TRPV1 potentiator -3, TRPV1 ag 2 and KCNH2 3.1 block -95*.
Screening O=C(Nc1ccccc1Cl)c1ccc(Cl)cc1Cl returned hERG WT inh -13, TRPV1 potentiator -11, TRPV1 ag 17 and KCNH2 3.1 block -72*.
Screening Cc1ccc(CN2CCC(c3cc(-c4cccs4)n[nH]3)CC2)cc1 returned hERG WT inh -71*, TRPV1 potentiator 3, TRPV1 ag 0 and KCNH2 3.1 block -113*.
